These results are taken from PubChem BioAssay.

Test [1] is described as follows: compounds binding Alexa647 anti-His antibody – biochemical, small-molecule microarray, 635 nm fluorescence, artefact control for SMM control protein annotation, primary screen (AID 1128).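 Note: score merges feature fluorescence with signal-to-noise for each printed compound spot.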 The following applies: higher = more signal.
The test system of test [2] is Human papillomavirus type 1a E7 protein (residues 1-88). Put plainly: HPV1a E7 small-molecule binders, primary screen, biochemical, small-molecule microarray, residues 1-88, 635 nm (AID 1129). The following applies: small-molecule microarray binding, fluorescence 635 nm; higher = more signal.
In test [3] the target is Focal adhesion kinase 1 (Homo sapiens) (UniProt Q05397). Put plainly: PTK2 protein binding on printed compound slides – biochemical, small-molecule microarray, 635/667 nm fluorescence, BSA, DTT, primary screen (AID 1130).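 Note: composite of spot emission at 667 nm and signal to noise over triplicate slides.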 The following applies: 635 nm fluorescence, higher = more signal.
In test [4] the test system is Fibrinogen (Alexa647-labelled). Put plainly: Alexa647-fibrinogen binding to printed small molecules – biochemical, small-molecule microarray, 635/667 nm fluorescence, artefact control for SMM control-protein annotation, profiling panel (AID 1131).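 Note: z-score merges 667 nm fluorescence with per-spot signal-to-noise over triplicate slides.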 The following applies: fibrinogen-A647 binding fluorescence, higher = more signal.
Test [5] deals with Follistatin (Homo sapiens) (UniProt P19883). Put plainly: FST protein binding to printed compounds – biochemical, small-molecule microarray, 635/667 nm fluorescence, primary screen (AID 1132). The following applies: 635 nm fluorescence, higher = more signal.
Test [6] concerns the target Fibroblast growth factor 2 (Homo sapiens) (UniProt P09038). Put plainly: basic fibroblast growth factor binding to printed compounds – biochemical, small-molecule microarray, 635/667 nm fluorescence, primary screen (AID 1133). The following applies: FGF2, fluorescence 635/667, higher = more signal.
Test [7] in a line: JC-1 mitochondrial potential readout, lung cancer cells – cell-based, A549, JC-1 fluorescence, basal, 24 h, 100 nL, profiling panel (AID 1138).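 Note: A549 lung adenocarcinoma cells under basal conditions with no added stimulus; test concentration not given here.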 The following applies: higher = more signal.
For test [8], the system named is Lefty1. Put plainly: Lefty1 protein binding to printed compounds – biochemical, small-molecule microarray, 635/667 nm fluorescence, primary screen (AID 1139). The following applies: fluorescence 635/667, higher = more signal.
Test [9] relates to wheat germ agglutinin (Triticum aestivum), Alexa647-labelled. Put plainly: Alexa647-WGA lectin binding to printed small molecules – biochemical, small-molecule microarray, 635/667 nm fluorescence, artefact control for SMM control-protein annotation, profiling panel (AID 1140).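 Note: score merges 667 nm feature emission with signal to noise over triplicate slides.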 The following applies: WGA-A647 binding, 635 nm fluorescence, higher = more signal.
For test [10], the target named is Luciferin 4-monooxygenase (Photinus pyralis) (UniProt P08659). Put plainly: inhibition of purified Photinus pyralis luciferase – biochemical, luminescence, purified enzyme, 2006 set, primary screen (AID 1141).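 Note: cell-free assay with purified firefly luciferase at 100 ng per well in PBS; test concentration not given here.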 The following applies: purified firefly luciferase, SteadyGlo luminescence, 30 min; higher = more signal, called active from +8 up or from −8 down.
In test [11] the test system is Wnt5a (protein binding on small-molecule microarray). Put plainly: small molecules binding Wnt5a protein – biophysical, small-molecule microarray, 635/667 nm fluorescence, primary screen (AID 1142).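 Note: fluorescence read at 667 nm with signal to noise per printed feature.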 The following applies: 635 nm fluorescence, higher = more signal.
Test [12] can be described thus: ATP-based viability of Huh7 replicon cells – cell-based, CellTiter-Glo luminescence, basal, 48 h, cytotoxicity control for HCV replication inhibitor project, primary screen (AID 1143).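 Note: Huh7 hepatoma cells carrying a hepatitis C replication reporter with no stimulus; test concentration not given here.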 The following applies: higher = more signal, called active from +8 up or from −8 down. (A replicon is a self-replicating genome or part of one, used to study replication in cells.)
Test [13] in a line: Pseudomonas biofilm growth suppression – PAO1 strain, BacTiter-Glo luminescence, LB-PBS, primary screen (AID 1144). The following applies: P. aeruginosa PAO1 biofilm, 12 h, higher = more signal.
The nature of test [14]: basal CRE-LacZ reporter activity in PC12 – cell-based, unstimulated, primary screen (AID 1145). The following applies: no forskolin, luminescence, 4.5 h, higher = more signal, called active from +8 up or from −8 down.
Test [15] can be described thus: forskolin-driven CRE-LacZ activity in PC12 – cell-based, CRE-LacZ reporter, forskolin-stimulated, primary screen (AID 1146).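 Note: PC12 cells with 6xCRE LacZ reporter stimulated by forskolin 10 µM; beta-galactosidase reporter signal reflecting CREB driven transcription.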 The following applies: luminescence, 4.5 h, higher = more signal, called active from +8 up or from −8 down.
Test [16] addresses Streptavidin (Streptomyces avidinii) (UniProt P22629). Put plainly: compounds binding control protein streptavidin – biophysical, small-molecule microarray, 635/667 nm fluorescence, artefact control for SMM compound annotation, primary screen (AID 1147).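 Note: signal reflects streptavidin binding to arrayed compounds as a control protein.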 The following applies: higher = more signal.
A short description of test [17]: probe aInhba binding on compound microarray – biochemical, small-molecule microarray, 635/667 nm fluorescence, primary screen (AID 1148).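 Note: score merges 667nm spot fluorescence with signal-to-noise for antibody binding to printed compounds.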 The following applies: higher = more signal.
Test [18] has as its target Torsin-1A (Homo sapiens) (UniProt O14656). Put plainly: TOR1A wild-type binding on microarray – cell lysate, small-molecule microarray, lysate, 635/667 nm, primary screen (AID 1149). The following applies: COS7 hTOR1A-WT lysate, 635 nm fluorescence, higher = more signal.
Test [19] shares this target. Put plainly: torsin A mutant lysate binding on microarrays – cell lysate, small-molecule microarray, COS7 lysate, 635/667 nm fluorescence, primary screen (AID 1150).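 Note: score pools 667 nm emission and signal to noise measuring lysate protein binding.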 The following applies: COS7 hTOR1A mutant lysate, 635 nm fluorescence, higher = more signal.
In test [20] the test system is Sonic hedgehog protein (Shh). Put plainly: Sonic hedgehog microarray binding compounds – biochemical, small-molecule microarray, 635/667 nm fluorescence, primary screen (AID 1151).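 Note: Shh protein binding to compounds spotted on small-molecule microarray slides; score combines spot fluorescence intensity with signal-to-noise across triplicate slides.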 The following applies: 635 nm fluorescence, higher = more signal.

Active and inactive are the calls of the source. Unless noted, the rule behind the calls is not given here.

Torsin-1A (Homo sapiens), sequence (O14656 whole entry, looked up): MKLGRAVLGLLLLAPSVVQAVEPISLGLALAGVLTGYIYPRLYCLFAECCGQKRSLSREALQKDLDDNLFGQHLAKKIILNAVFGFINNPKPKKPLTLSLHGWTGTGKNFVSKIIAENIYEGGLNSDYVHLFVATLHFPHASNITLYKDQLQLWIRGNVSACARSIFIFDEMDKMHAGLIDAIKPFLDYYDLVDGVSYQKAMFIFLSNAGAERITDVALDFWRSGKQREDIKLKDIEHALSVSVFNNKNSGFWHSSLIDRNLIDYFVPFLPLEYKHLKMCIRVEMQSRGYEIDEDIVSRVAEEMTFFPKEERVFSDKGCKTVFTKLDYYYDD
Fibroblast growth factor 2 (Homo sapiens), sequence (P09038 whole entry, looked up): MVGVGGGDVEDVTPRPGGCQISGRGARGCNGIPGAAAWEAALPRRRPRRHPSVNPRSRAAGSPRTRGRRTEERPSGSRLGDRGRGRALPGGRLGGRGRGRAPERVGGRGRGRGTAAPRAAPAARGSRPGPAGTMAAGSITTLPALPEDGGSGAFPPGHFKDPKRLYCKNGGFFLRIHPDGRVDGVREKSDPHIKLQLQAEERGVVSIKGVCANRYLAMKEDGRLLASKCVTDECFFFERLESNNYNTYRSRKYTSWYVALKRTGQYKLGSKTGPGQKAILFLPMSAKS
Luciferin 4-monooxygenase (Photinus pyralis), sequence (P08659 whole entry, looked up): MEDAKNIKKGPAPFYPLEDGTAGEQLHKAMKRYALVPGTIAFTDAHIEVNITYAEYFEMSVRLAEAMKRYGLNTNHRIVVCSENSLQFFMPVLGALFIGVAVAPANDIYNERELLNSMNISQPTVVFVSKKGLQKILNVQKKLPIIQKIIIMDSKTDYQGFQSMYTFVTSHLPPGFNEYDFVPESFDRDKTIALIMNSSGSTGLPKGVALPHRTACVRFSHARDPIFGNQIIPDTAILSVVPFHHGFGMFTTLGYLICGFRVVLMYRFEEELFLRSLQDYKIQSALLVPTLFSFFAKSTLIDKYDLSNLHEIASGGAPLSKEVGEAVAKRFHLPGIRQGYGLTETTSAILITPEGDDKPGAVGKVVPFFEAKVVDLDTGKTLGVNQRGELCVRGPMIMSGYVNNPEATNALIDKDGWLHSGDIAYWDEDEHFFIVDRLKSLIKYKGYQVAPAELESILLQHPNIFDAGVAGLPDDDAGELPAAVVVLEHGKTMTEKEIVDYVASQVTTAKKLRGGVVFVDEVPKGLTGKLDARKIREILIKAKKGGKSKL
Follistatin (Homo sapiens), sequence (P19883 whole entry, looked up): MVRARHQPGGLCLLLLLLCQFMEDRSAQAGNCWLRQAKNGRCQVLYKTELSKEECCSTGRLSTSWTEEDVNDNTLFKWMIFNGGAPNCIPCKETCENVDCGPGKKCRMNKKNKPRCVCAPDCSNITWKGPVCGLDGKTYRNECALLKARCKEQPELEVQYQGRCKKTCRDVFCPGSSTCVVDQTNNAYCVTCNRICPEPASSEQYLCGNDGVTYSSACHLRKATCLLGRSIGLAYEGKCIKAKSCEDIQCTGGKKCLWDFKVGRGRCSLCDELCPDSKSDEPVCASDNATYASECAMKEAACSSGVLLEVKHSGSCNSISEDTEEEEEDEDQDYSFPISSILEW
Focal adhesion kinase 1 (Homo sapiens), sequence (Q05397 whole entry, looked up): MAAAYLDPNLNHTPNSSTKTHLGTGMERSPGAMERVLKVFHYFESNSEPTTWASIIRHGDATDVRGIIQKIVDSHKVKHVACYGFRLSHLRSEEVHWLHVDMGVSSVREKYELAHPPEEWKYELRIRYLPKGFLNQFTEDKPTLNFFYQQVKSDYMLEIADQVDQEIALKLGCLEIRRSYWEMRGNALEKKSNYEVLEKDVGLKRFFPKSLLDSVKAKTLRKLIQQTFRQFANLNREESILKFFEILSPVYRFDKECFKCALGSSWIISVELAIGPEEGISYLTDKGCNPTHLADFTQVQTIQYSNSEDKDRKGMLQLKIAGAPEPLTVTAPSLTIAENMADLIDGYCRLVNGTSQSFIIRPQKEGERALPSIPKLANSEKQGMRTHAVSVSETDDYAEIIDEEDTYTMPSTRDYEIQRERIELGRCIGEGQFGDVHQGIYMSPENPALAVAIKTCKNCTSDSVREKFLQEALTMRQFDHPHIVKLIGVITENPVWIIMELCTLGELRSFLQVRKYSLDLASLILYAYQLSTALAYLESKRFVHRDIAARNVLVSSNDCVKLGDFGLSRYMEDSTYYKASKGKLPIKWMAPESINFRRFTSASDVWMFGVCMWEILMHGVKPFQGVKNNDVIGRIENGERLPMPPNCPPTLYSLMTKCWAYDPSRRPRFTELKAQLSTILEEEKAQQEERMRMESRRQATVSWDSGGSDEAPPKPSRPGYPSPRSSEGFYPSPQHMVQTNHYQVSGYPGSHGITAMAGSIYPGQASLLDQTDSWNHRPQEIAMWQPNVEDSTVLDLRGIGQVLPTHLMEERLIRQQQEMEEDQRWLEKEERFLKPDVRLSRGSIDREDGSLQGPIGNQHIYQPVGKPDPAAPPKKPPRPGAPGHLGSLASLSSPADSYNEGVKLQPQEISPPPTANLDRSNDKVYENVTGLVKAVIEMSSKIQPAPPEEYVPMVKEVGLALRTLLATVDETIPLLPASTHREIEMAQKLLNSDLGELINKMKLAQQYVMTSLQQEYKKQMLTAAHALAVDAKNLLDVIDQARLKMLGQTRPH
Streptavidin (Streptomyces avidinii), sequence (P22629 whole entry, looked up): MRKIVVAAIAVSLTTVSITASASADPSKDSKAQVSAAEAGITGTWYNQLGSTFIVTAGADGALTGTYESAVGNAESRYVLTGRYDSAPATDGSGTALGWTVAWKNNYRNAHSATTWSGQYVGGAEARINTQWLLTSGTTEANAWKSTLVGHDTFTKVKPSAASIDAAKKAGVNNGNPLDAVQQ

As to `COc1c(C)cc(-c2cc3c(c(Cc4ccccc4)n2)[Si](C(C)C)(C(C)C)OC3)cc1C`, the composite z-score is 0.0134 in [1]; -0.006 in [2]; 0.212 in [3]; 0.0295 in [4]; 0.308 in test [5]; 0.0273 in test [6]. Also, the composite z-score in test [8] was 0.708; in test [9], -0.063; in [11], 0.0025; in test [16], 0.169; in test [17], -0.128; in test [18], -0.0914. Further, the composite z-score in [19] is -0.105; in [20], 0.513. Besides, the z-score in [7] is 0.0666; in test [10], 0.674 (inactive); in [12] it was 0.428 (inactive); in [13], 0.602 (inactive); in [14], -0.0848 (inactive); in [15], -0.47 (inactive).
Take `C[C@H]1C2=C3C(CC[C@H]4C(OCc5ccc(F)cc5C(F)(F)F)OC[C@](C)([C@@H]34)N(C(=O)OC(C)(C)C)C2)C2COC(=O)OCC21` (stereo not given in full): the composite z-score is 2.42 in test [1]; 1.16 in test [2]; 1.46 in [3]; 0.96 in [4]; 0.856 in test [5]; -1.5 in test [6]. Moreover, the composite z-score in [8] is -0.225; in test [9], 0.792; in test [11], 0.163; in test [16], 1.29; in test [17], 0.0992; in test [18] it was 0.639. Also, the composite z-score in test [19] was 0.988; in test [20], -0.789. In addition, the z-score in test [7] was 1.75; in test [10], 1.85 (inactive); in test [12], -1.13 (inactive); in [13] it was -0.318 (inactive); in [14], 0.201 (inactive); in test [15] it was 0.796 (inactive).
With `CC[C@@H]1[C@H]2C3C(=O)N(CC)C(=O)C3CC(=O)[C@H]2[C@H](c2ccc(C)cc2)N1S(=O)(=O)c1ccc(C)cc1` (stereo not given in full), the composite z-score in test [1] worked out at 0.733; in test [2], 1.1; in test [3], 0.213; in test [4], 0.142; in test [5], 0.532; in test [6] it was 0.087. For the same compound, the composite z-score was 0.201 in test [8]; 0.676 in test [9]; 0.163 in test [11]; 1.4 in test [16]; -0.0986 in test [17]; -0.343 in test [18]. The composite z-score in test [19] turned out to be 0.112; in test [20], 0.514. Moreover, the z-score in [7] was 1.18; in test [10], 0.497 (inactive); in [12], -2.9 (inactive); in [13], 0.394 (inactive); in [14], -0.77 (inactive); in test [15], -0.878 (inactive).
Take `NC(N)=NCc1cn(CCc2c[nH]c3ccccc23)nn1`: the composite z-score in test [1] is 2; in [2] it was 0.599; in [3], 0.0313; in [4], 0.367; in test [5], 0.832; in [6] it was 1.07. The composite z-score in test [8] was 1.05; in [9], 0.0932; in test [11] it was 0.131; in [16], 0.294; in test [17] it was 0.0275; in [18], 0.607. Also, the composite z-score in test [19] stood at 0.734; in test [20] it was 1.54. The z-score in test [7] is 0.0134; in test [10], -0.813 (inactive); in test [12], -0.343 (inactive); in test [13], 0.845 (inactive); in [14] it was -0.0989 (inactive); in [15], 0.0771 (inactive).
For the compound `CCCC[C@@H]1C[C@H]1[C@@H](NC(=O)c1cccnc1)c1ccc(-c2ccccc2)cc1`, the composite z-score in test [1] is -0.238; in test [2], -0.647; in [3], -0.14; in test [4], -2.12; in test [5] it was -1.17; in [6], -2.03. Also, the composite z-score in [8] is -0.815; in test [9], -0.166; in [11] it was -0.995; in test [16], -1.02; in test [17] it was -0.251; in [18] it was -2.78. Further, the composite z-score in test [19] is -1.29; in test [20] it was -0.822. The z-score in [7] was 0.475; in test [10], 0.0562 (inactive); in test [12] it was -2.72 (inactive); in test [13] it was -0.327 (inactive); in [14], -0.372 (inactive); in test [15], 0.162 (inactive).
